Shown are actives, neighbours in structure and some others; about 2.3% of the full set was active somewhere.
CHRM1 PAM: human CHRM1 positive allosteric modulation | P11229 | CHO-K1 hM1, Fluo-8 calcium fluorescence, ACh EC20; 0% = ACh EC20, 100% = maximal ACh | activation, % at 3 µM | 360,000 tested, 0.088% active; in the data active = activation above about 19%, passing the limit was not always enough
Target sequence (P11229 whole entry, looked up): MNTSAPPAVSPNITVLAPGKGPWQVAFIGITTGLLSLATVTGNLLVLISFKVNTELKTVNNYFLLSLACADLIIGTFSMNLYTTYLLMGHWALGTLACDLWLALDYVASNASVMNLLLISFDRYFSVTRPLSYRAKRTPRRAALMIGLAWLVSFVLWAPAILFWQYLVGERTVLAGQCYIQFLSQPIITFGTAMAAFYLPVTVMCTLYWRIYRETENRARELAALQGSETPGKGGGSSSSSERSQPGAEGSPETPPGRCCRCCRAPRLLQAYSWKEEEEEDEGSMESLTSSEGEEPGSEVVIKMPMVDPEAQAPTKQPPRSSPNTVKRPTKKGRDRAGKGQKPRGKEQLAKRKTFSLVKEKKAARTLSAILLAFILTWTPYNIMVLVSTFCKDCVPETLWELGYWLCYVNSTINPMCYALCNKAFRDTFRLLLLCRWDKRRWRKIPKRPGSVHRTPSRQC
M1 ag: human M1 muscarinic receptor agonism. activation, % at 3 µM. CHO-K1 hM1, Fluo-8 calcium fluorescence, agonist mode; 0% DMSO, 100% acetylcholine EC100. AID 588814. 360,000 tested, 0.33% active;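 active = activation above the run's mean compound activation plus 3 SD, cut at about 16% in these data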;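 also: peak over basal fluorescence ratio within a 140 s kinetic read after compound addition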
M1 antag: antagonists of human M1 muscarinic receptor; P11229; CHO-K1 hM1, Fluo-8 calcium fluorescence, ACh EC80 antagonist; inhibition, % at 3 µM; 360,000 tested, 1.3% active; AID 588852;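 active = percent inhibition above its own plate's cutoff, namely the mean of that plate's compound wells plus 3 SD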;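 also: peak over basal fluorescence ratio during 140 s after agonist addition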
CHO-K1 Ca ag: nonselective activator or artifact in parental CHO-K1 cells. Fluo-8 calcium fluorescence; scaled to maximal ATP response, vehicle zero. activation, % at 3 µM. 360,000 tested, 0.48% active. AID 602248; in the data active = activation above about 15%;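 also: untransfected CHO-K1 host cells lacking M1 receptor as counterscreen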
CHO-K1 Ca antag: counter-screen for M1 antagonists: effect in parental CHO-K1 cells | inhibition, % at 3 µM | ATP-induced calcium, Fluo-8 fluorescence | 360,000 tested, 0.6% active;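 active = inhibition above a per-plate cutoff, the plate's mean sample inhibition plus 3 SD, cut at about 24% in these data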
CHO-K1 Ca PAM: counter-screen for M1 PAMs: effect in parental CHO-K1 cells. 360,000 tested, 0.02% active. activation, % at 3 µM. ATP EC20, Fluo-8 calcium fluorescence; 0% at ATP EC20, 100% at ATP max;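 active = activation above the run cutoff, the mean activation of all test compounds plus 3 SD, cut at about 40% in these data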;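 also: peak over basal fluorescence ratio in a 140 s read after ATP addition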
Large screens that a line does not name were inactive.

COc1cc(=O)n(C)c2cc(N(C)C)ccc12	CHRM1 PAM 20.0
CCN(CC(=O)NCc1ccc(Cl)cc1)C(=O)c1ccc(S(=O)(=O)NCc2ccco2)cc1	none
O=C(NCCc1ccccc1)c1c[nH]c2c(F)cccc2c1=O	none
CCCCCN(C(=O)CCC(=O)OCc1cc(C)ccc1C)c1c(N)n(CCCC)c(=O)[nH]c1=O	none
CC(=O)Nc1ccc(S(=O)(=O)Nc2ccc(Cc3ccncc3)cc2)cc1	none
CCC(=O)/C=C1/Sc2ccccc2N1CC	none
CC(C)(C)c1cc(=O)[nH]c(SCc2ccccc2Cl)n1	none
COc1ccccc1C(=O)NC(=O)COC(=O)c1cc[n+]([O-])cc1	none
CC(=O)N1CCN(C2=NC(=O)/C(=C/c3ccc(OS(=O)(=O)c4ccccc4)cc3)S2)CC1	none
CCOC(=O)C1CCCN(C(=O)COc2ccc(S(=O)(=O)N3CCOCC3)cc2)C1 (stereo not given)	M1 ag 31
CCOC(=O)N1CCC(NC(=O)c2ccc(Cl)cc2)CC1	none
CCN1CCN(c2nc(-c3ccc(F)cc3)cc(=O)[nH]2)CC1	none
O=C(NCCCN1CCC(Cc2ccccc2)CC1)C1CCC(=O)N1C1CCCC1 (stereo not given)	none
CCOC(=O)c1cn(Cc2ccc(C)cc2)c2cc(F)ccc2c1=O	M1 ag 17
CC(C)(C)c1ccc(OCCC(=O)NCCc2ccc(S(N)(=O)=O)cc2)cc1	none
CNC(C)C(=O)NC(C(=O)N1CCCC1C(=O)Nc1ccc2ncccc2c1)C(C)C (stereo not given)	CHRM1 PAM 32
OC(c1cc(-c2ccc(C(F)(F)F)cc2)nc(C(F)(F)F)c1)C1CCCCN1 (stereo not given)	M1 ag 16, CHO-K1 Ca ag 18
OC(CN1CCCCCC1)CN(c1ccccc1)c1ccccc1 (stereo not given)	M1 antag 38
Nc1ccc(S(=O)(=O)Nc2nc(-c3ccccc3)cc(-c3ccccc3O)n2)cc1	M1 ag 20
COc1ccc(C(=O)N2CCN=C2c2ccccc2)cc1OC	CHO-K1 Ca antag 26.2
Cc1ccc(F)cc1NC(=O)C1C2CCC(O2)C1C(=O)O (stereo not given)	none
CCCCNC(=O)Cn1c(=O)c2c(ncn2CC)n(Cc2ccccc2)c1=O	none
O=C(c1ccc2c(c1)OCO2)C1CCCN(Cc2cccn2-c2cccnc2)C1 (stereo not given)	none
Nc1c(N(CCC2=CCCCC2)C(=O)Cc2ccc(F)cc2)c(=O)[nH]c(=O)n1Cc1ccccc1	M1 ag 18.6
O=C(Cn1ccc([N+](=O)[O-])n1)NCc1nc2ccccc2[nH]1	CHO-K1 Ca ag 16.9
Cc1cnc(C(=O)OCC(=O)Nc2ccccc2-c2ccccc2)cn1	none
CCN(CC)C(=S)SCC(=O)c1ccc(F)cc1	M1 antag 24.2
Cc1ccc(-c2c[n+](Cc3ccc(Cl)c(Cl)c3)c3n2CCC3)cc1	none
O=S(=O)(c1ccccc1)N1CCC(O)(CSc2ccccc2)CC1	none
COc1ccc(C(=O)c2cn[nH]c2-c2cc(C)ccc2O)cc1	none
CCS(=O)(=O)N1Cc2ccccc2CC1C(=O)Nc1nc(C)cs1 (stereo not given)	CHO-K1 Ca antag 32
CC(C)CC(=O)Nc1nnc(S(=O)(=O)N2CCc3ccccc32)s1	CHO-K1 Ca antag 28.5
CCCCNC(=O)COC(=O)c1c2c(nc3ccccc13)CCC2	none
COc1ccc(NC(=O)CCN2CCN(S(=O)(=O)c3ccc(Br)cc3)CC2)cc1	none
O=C(NC(c1ccccc1)c1ccsc1)C1CCN(CCOc2ccc(Cl)cc2Cl)CC1 (stereo not given)	none
COC(=O)[C@H](Cc1ccccc1)NC(=O)NCCC1=CCCCC1	M1 antag 39
O=C1N/C(=C/c2ccc(N3CCCC3)cc2)C(=O)N1c1ccccc1	none
Cc1c(NC(=O)Nc2ccccc2)c(=O)n(-c2ccccc2)n1C	none
CCc1nc2ccc(C(=O)NCCN3CCCC3)cn2c1N(C)Cc1ccc(OC)cc1	M1 antag 45
CCc1ccccc1NC(=S)NC1CC2CCC(C1)N2Cc1ccco1 (stereo not given)	none
COc1cc(CN2CCC(C(=O)N3CCN(c4ccccc4F)CC3)CC2)cc(OC)c1O	CHO-K1 Ca antag 33
CN(C)/C=N/c1sc2c(c1C#N)CC(C)(C)NC2(C)C	CHRM1 PAM 23
COc1ccc(N2CC(O)(c3ccc(F)cc3)[N+]3=C2CCCC3)cc1 (stereo not given)	M1 antag 47
COc1ccc([C@@H]2CC(=O)[C@@H]3CN(S(=O)(=O)c4ccc(C)cc4)[C@H](c4ccccc4)C[C@@H]3N2S(=O)(=O)c2ccccc2)cc1	none
O=C1CCCN1c1ccc(S(=O)(=O)NCCOc2ccccc2)cc1	none
Nc1nc(Nc2ccccc2F)nc(N2CCOCC2)c1[N+](=O)[O-]	CHO-K1 Ca ag 18.2
Cc1ccc(NNC(=O)C(O)(c2cccc(C(F)(F)F)c2)c2cccc(C(F)(F)F)c2)cc1	none
COc1cccc(CNC(=O)C2(C)CCCCN2C)c1 (stereo not given)	none
COc1cc(C(=O)OCC(=O)Nc2sccc2C(N)=O)cc(OC)c1OC	none
O=C1CC(c2ccco2)CC2=C1C1c3ccccc3C(=O)N1c1ccccc1N2 (stereo not given)	none
CCn1cc(C(=O)NC2CCCc3c2cnn3-c2cccc(C)c2C)cn1 (stereo not given)	M1 antag 30.6, CHO-K1 Ca antag 25.1
C[C@H](NC(N)=O)C(=O)Nc1ccc(N2CCOCC2)c(S(=O)(=O)Nc2ccc(Cl)cc2)c1	none
CC1(C(=O)NCc2ccccc2Br)CCN1C(=O)CCc1ccc(Cl)cc1Cl (stereo not given)	none
O=S1(=O)CCC(NC(=S)Nc2ccccc2)C1 (stereo not given)	CHRM1 PAM 28.9
Cc1nc2ccccc2c(C)c1CC(=O)OC(C)C(=O)NC1(C#N)CCCCC1 (stereo not given)	none
CC1=CN(S(=O)(=O)c2ccc(C)cc2)C[C@@H]2c3ccccc3N(S(=O)(=O)c3ccc(C)cc3)[C@H]12	none
COc1ccc(OC)c(C=C2CCc3ccccc3C2=O)c1	none
Nc1cc(=O)[nH]c(SCc2ccc(Cl)cc2Cl)n1	CHO-K1 Ca ag 15.1
CCCCCCC1CC(CCc2nc(=S)[nH][nH]2)C(=O)O1 (stereo not given)	none
O=C(Nc1ccccc1SC(=O)c1ccccc1)c1ccccc1	none
COc1ccc(NC(=O)CN(C)C(=O)c2cccc(S(=O)(=O)N3CCN(Cc4ccccc4)CC3)c2)cc1	none
COc1ccc(S(=O)(=O)NCCSCc2ccco2)cc1Cl	CHRM1 PAM 22
CCCC/C(C)=N/NC(=O)c1cn(-c2ccccc2)nc1-c1ccccc1	none

Compound activity deposited in PubChem BioAssay by The Scripps Research Institute Molecular Screening Center.
